PubChem BioAssay AID1039 (National Center for Advancing Translational Sciences (NCATS), 2008)
The source made the active and inactive calls. A call without a number means that no potency is given here. Calls follow the shape of the full dose curve.

assay: Normal 2 Cell Viability Secondary Assay for qHTS Assay for Epigenetic Modulators; conditions: Normal 2 bronchial epithelial viability, MTS, 4 days
Source text: NIH Molecular Libraries Screening Centers Network [MLSCN] NIH Chemical Genomics Center [NCGC] MLSCN Grant: 1 X01 MH079860-01 Assay Provider: Elisabeth D. Martinez, University of Texas SW Medical Center NCGC Assay Overview: This secondary assay characterizes selected actives identified in the qHTS of the Locus Derepression (LDR) assay (PubChem AID 597). The LDR assay detects the derepression of a GFP reporter that is stably integrated in a region of the genome of murine c127i mammary cells that is presumably silenced. Compounds that cause derepression of the locus to express GFP are identified by enumerating GFP positive cells using a laser-scanning microplate cytometer. Selected LDR actives were assayed for killing of Normal 2, a patient-derived normal bronchial epithelial line matched to NSCLC 2, a nonsmall cell lung carcinoma line from the same patient. The Normal 2 line assays the cytoxicity of test compounds on normal lung cells. Normal 2 cell viability was measured using Cell Titer 96 AQueous One (Promega), an assay which detects the ability of metabolically active cells to reduce a tetrazolium salt substrate (MTS), into a soluble formazan product that can be measured by colorimetry.
NCGC Assay Protocol Summary Normal 2 cells were plated in 96-well flat bottom tissue culture dishes (Corning) and grown overnight at 37 C and 5% CO2, then treated with compounds, incubated 4 days, and assayed for viability using the Cell Titer 96 AQueous One kit (Promega) according to the manufacturer's protocol. Absorbance at 490 nm and 650 nm (reference) was measured by a Spectra Max (Molecular Devices). Data were normalized to the untreated control (100% viability). Each cell line was tested in one or two independent assays, each containing 4 or 8 replicates. For further details, see R.L. Johnson, W. Huang, A. Jadhav, C.P. Austin, J. Inglese, E.D. Martinez, A Quantitative High-Throughput Screen Identifies Potential Epigenetic Modulators of Gene Expression, Analytical Biochemistry (2007), doi: 10.1016/j.ab.2007.12.028

Structure (SMILES)	Potency	outcome
CC(C)C(=O)NC(c1ccco1)c1ccc2cccnc2c1O (stereo not drawn)	10 µM (active)	
O=Nc1ccc(O)c2ncccc12	9 µM (active)	
O=C(CSc1cccc2cccnc12)N1CCCC1		inactive
CC(C)C(=O)NC(c1ccc(N(C)C)cc1)c1ccc2cccnc2c1O (stereo not drawn)	5 µM (active)	
O=C(CSc1cccc2cccnc12)NCc1ccccc1		inactive
CC(C)C(=O)NC(c1ccco1)c1cc([N+](=O)[O-])c2cccnc2c1O (stereo not drawn)	2 µM (active)	
CN1C(=S)SC(c2ccccc2)N(C)C1c1ccccc1 (stereo not drawn)		inactive
CC(/C=C/C(=O)NO)=C\[C@@H](C)C(=O)c1ccc(N(C)C)cc1		inactive
